# Results from PubChem BioAssay AID720486 (Milwaukee Institute for Drug Discovery, 2013).
# Some of the results follow. Unmarked numbers belong to inactive results.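 The calls were made as follows: active = inhibition of at least 50%; inactive = the rest.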
# Biological target: Single-stranded DNA-binding protein (Escherichia coli (strain K12)) (UniProt P0AGE0)
# Assay: disruption of SSB binding to ssDNA – biochemical, fluorescence polarization, selected ChemBridge compounds, counter-screen for HCV NS3 helicase inhibitor project (AID 720486);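 also: displacers lower Cy5 polarization so higher inhibition means more SSB displaced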
# Conditions: E. coli SSB binding Cy5-dT15, fluorescence polarization; at 100 µM; stronger effect = higher value
# Chain of Single-stranded DNA-binding protein (Escherichia coli (strain K12)) (P0AGE0 whole entry, looked up): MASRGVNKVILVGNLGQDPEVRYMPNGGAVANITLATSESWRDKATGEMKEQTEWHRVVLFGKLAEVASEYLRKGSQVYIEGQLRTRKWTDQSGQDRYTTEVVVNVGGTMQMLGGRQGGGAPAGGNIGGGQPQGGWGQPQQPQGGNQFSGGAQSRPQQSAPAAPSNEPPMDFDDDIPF
smiles,measurement,value
CCOc1cc(C=C2C(=O)NC(=O)NC2=O)cc(Br)c1OCCOc1ccccc1C,inhibition,36.9%
